Reference: the supplement of paper PMC6555819

What was measured:
Experiment in all cases: PBM binding z-score (relative to random genomic background probes); higher = stronger binding; sequences stand for … in GC…GCGATTGACAGCGTAGAATGAAGG
[1] = system: FXR:RXRa (NR concentration 270 nM, RXRa partner concentration 90 nM)
How it was run: (§1)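 Probes were double-stranded and carried 34-nt variable regions with direct-repeat seeds, single-nucleotide variants, half-site ablations and random human genomic background sequences, printed on custom Agilent 4×180K protein-binding microarrays. Arrays were incubated 1 h with ligand-free nuclear receptor dimers in PBS pH 7.4, 2% milk, 0.02% Triton X-100, 1 mM DTT, 0.2 mg/mL BSA and 0.4 mg/ml salmon testes DNA. Antibodies against each partner (one per run) detected binding, and scanned fluorescence was regression-normalized. Binding z-scores use the random background probes as reference.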

[2] = system: LXRa:RXRa (NR concentration 270 nM, RXRa partner concentration 90 nM)
How it was run: as §1

[3] = system: LXRa homodimer (NR concentration 270 nM)
How it was run: as §1

[4] = system: LXRb:RXRa (NR concentration 270 nM, RXRa partner concentration 90 nM)
How it was run: as §1

[5] = system: LXRb homodimer (NR concentration 270 nM)
How it was run: as §1

[6] = system: PPARa:RXRa (NR concentration 270 nM, RXRa partner concentration 90 nM)
How it was run: as §1

[7] = system: PPARg:RXRa (NR concentration 180 nM, RXRa partner concentration 90 nM)
How it was run: as §1

[8] = system: PPARg:RXRa 270nM:90nM, anti-RXR (NR concentration 270 nM, RXRa partner concentration 90 nM)
How it was run: as §1

[9] = system: PPARg:RXRa 30nM:10nM, anti-RXR (NR concentration 30 nM, RXRa partner concentration 10 nM)
How it was run: as §1

[10] = system: PPARg:RXRa 90nM:30nM, anti-RXR (NR concentration 90 nM, RXRa partner concentration 30 nM)
How it was run: as §1

[11] = system: PPARg:RXRa DBDmut IVT, anti-RXR (DBD mutation: RXRa K156A/R161A, NR concentration 270 nM, RXRa partner concentration 90 nM)
How it was run: as §1

[12] = system: PPARg:RXRa IVT, anti-PPARg (NR concentration 270 nM, RXRa partner concentration 90 nM)
How it was run: as §1

[13] = system: PPARg DBDmut:RXRa IVT, anti-PPARg (DBD mutation: PPARg1 K132A/R137A, NR concentration 270 nM, RXRa partner concentration 90 nM)
How it was run: as §1

[14] = system: PPARg DBDmut IVT, anti-PPARg (DBD mutation: PPARg1 K132A/R137A, NR concentration 270 nM)
How it was run: as §1

[15] = system: PPARg homodimer (NR concentration 180 nM)
How it was run: as §1

[16] = system: PXR:RXRa (NR concentration 270 nM, RXRa partner concentration 90 nM)
How it was run: as §1

[17] = system: PXR homodimer (NR concentration 270 nM)
How it was run: as §1

[18] = system: RARa:RXR (NR concentration 270 nM, RXRa partner concentration 90 nM)
How it was run: as §1

[19] = system: RARa homodimer (NR concentration 270 nM)
How it was run: as §1

[20] = system: RARb:RXRa (NR concentration 270 nM, RXRa partner concentration 90 nM)
How it was run: as §1

Row | Sequence | PBM binding z-score [1] | PBM binding z-score [2] | PBM binding z-score [3] | PBM binding z-score [4] | PBM binding z-score [5] | PBM binding z-score [6] | PBM binding z-score [7] | PBM binding z-score [8] | PBM binding z-score [9] | PBM binding z-score [10] | PBM binding z-score [11] | PBM binding z-score [12] | PBM binding z-score [13] | PBM binding z-score [14] | PBM binding z-score [15] | PBM binding z-score [16] | PBM binding z-score [17] | PBM binding z-score [18] | PBM binding z-score [19] | PBM binding z-score [20]
1 | AGAATGAGTTTATTAAGATCAGGGAATTGCGGTC | -0.0233 | -0.176 | 0.0886 | -0.353 | 0.198 | -0.254 | 0.0616 | -0.094 | -0.0755 | -0.195 | -0.196 | -0.106 | 0.457 | 0.0162 | 0.334 | 1.31 | 2.04 | 0.154 | 0.655 | 0.143
2 | GCGACTGGGGCAAAGCAGGTTACCATAAGGTTGG | 1.14 | 0.088 | -0.593 | 0.0291 | -1.39 | 1.15 | 1.19 | 1.12 | -0.898 | 0.47 | 4.62 | 3.61 | -0.534 | -0.872 | -0.306 | 0.415 | -0.59 | 0.0364 | -0.818 | 0.93
3 | AATACAGGGTCATCGTAGGCCGGAGTACGCACAG | 6.87 | 6.14 | 2.19 | 4.53 | 1.37 | 5.62 | 6.36 | 5.92 | 2.34 | 4.59 | 2.7 | 4.02 | 1.63 | 1.58 | 2.22 | 4.4 | 0.419 | 4.74 | 0.979 | 4.17
4 | GCTGCTAGGTCAGGTTGTTCAGCTAACGGGTACG | 1.07 | 0.82 | -0.00729 | 0.433 | -0.427 | 1.29 | 0.414 | 1.18 | -0.403 | 0.471 | 3.24 | 2.3 | 0.0355 | -0.699 | 0.293 | 0.34 | -0.306 | 0.883 | -0.985 | 3.15
5 | ATACCAAGGTGTTCGTGAGGTCGTTGATACTAAC | 1.76 | 2.11 | 1.19 | 1.3 | 0.178 | 1.24 | 0.117 | 0.343 | -0.0462 | 0.253 | -0.0075 | 0.497 | 0.822 | 0.323 | 0.594 | 2.41 | 1.6 | 2.11 | 0.456 | 0.861
6 | TAGCCTAGGTCATTCAGGGGCCAGGATAGAAAGC | 4.96 | 3.81 | 0.311 | 2.77 | 0.864 | 3.69 | 2.2 | 2.42 | 0.232 | 1.26 | 1.12 | 2.85 | 0.258 | -0.519 | 1.31 | 2.26 | -0.068 | 3.5 | -0.579 | 3.97
7 | CCTGGTAGGTCATGGTCAGCTAATCTACAGTATG | 3.94 | 3.15 | 0.527 | 2.3 | 0.0201 | 4.05 | 4.22 | 4.12 | 1.32 | 3.01 | 4.25 | 5.18 | 0.295 | 0.552 | 1.94 | 2.02 | -0.0799 | 2.83 | 0.611 | 3.81
8 | CCTACTGGGCCAAAAAGGTCATTGCTGCCGATAA | 3.75 | 4.36 | 3.33 | 4.21 | 0.236 | 4.7 | 3.04 | 4.09 | 1.5 | 3.64 | 4.17 | 4.29 | 0.288 | -0.116 | 3.92 | 4.87 | 3.45 | 5.19 | 0.902 | 3.98
